This passage reports Potency results from PubChem BioAssay AID1159524 (National Center for Advancing Translational Sciences (NCATS), 2015).

Each structure is given as a SMILES string. The whole screen tested about 410,000 compounds, of which about 5,100 (1.2%) were called active. About 8% were inconclusive and are not listed. Calls come from the whole dose curve; tested in HEK293T cells. What follows is part of a selection rich in actives, with near analogues and random picks from the rest. A call without a number means that no potency is given here.
Potency is the fitted concentration of half-maximal effect.

The nature of the assay: High Throughput Screening for Foot and Mouth Disease Virus Antivirals. Note: read-out not given here; nearly all actives have a fitted effect of over 45% in size. As to conditions: FMDV antiviral cell-based qHTS; series mostly up to 57.9 µM.
Turning to `CC1(C)OC2CC3C4CCC5=CC(=O)CCC5(C)C4(F)C(O)CC3(C)[C@]2(C(=O)CCl)O1` (some centres undefined), the Potency result is “inactive”.
As for `Oc1ccc2c(c1)OCC1c3cc4c(cc3OC21)OCO4` (centres undefined), the Potency result is “inactive”.
Take `COc1ccc(-n2c(CNC(=O)c3cc(C(F)(F)F)ccc3Cl)nnc2SC)cc1`: the Potency result was “inactive”.
With `CC(C)CC(NS(=O)(=O)c1ccc2c(c1)oc(=O)n2C)C(=O)NCc1ccccc1Cl` (centres undefined), the Potency entry is “inactive”.
As for `C=C(C)C1CC=C(CO)CC1` (centres undefined), the Potency result was “inactive”.
The result for `O=C(CSc1nnc(-c2ccco2)n1CC1CCCO1)c1ccccc1` (centres undefined) reads “inactive”; that for `COc1ccccc1Cc1c(-c2ccc(Cl)cc2)nc2c3ccccc3ccn12`, “inactive”; that for `O=C(COC(=O)c1n[nH]c2ccccc12)Nc1ccccc1Br`, “inactive”.
For `O=C(c1cccc(C(=O)N2CCN(c3ccc(F)cc3)CC2)c1)N1CCN(c2ccc(F)cc2)CC1` the value was 39.8 µM (active); for `CCN(C(=O)CSc1nnnn1-c1ccccc1OC)C1CCS(=O)(=O)C1` (centres undefined), “inactive”.
For `COc1ccc(C(=O)Nc2ccc(-n3nncc3-c3ccccc3)cc2)cc1OC` the value was “inactive”; for `CCN(CC)c1cc(NC2CCCCC2)c2c3c(onc13)-c1ccccc1C2=O`, “inactive”; for `COC(C/C=C/C(=O)[C@@H](C)OCc1ccccc1)OC`, 39.8 µM (active).
Take `Cc1ccc(OCCSc2nc(C)c(Cc3ccccc3)c(=O)[nH]2)cc1`: the Potency result is “inactive”.
The result for `CC1=CC(C)(C)Nc2ccc(OC(=O)CN3C(=O)C4CCCCC4C3=O)cc21` (centres undefined) reads 20 µM (active); that for `Cc1ccc(C(=O)Nc2cccc(-c3nc(CNC(=O)c4ccccc4-n4cccn4)c(C)o3)c2)s1`, “inactive”; that for `CCOC(=O)CSc1nc2ccc(C)cc2n2cnnc12`, “inactive”.
The result for `O=C(COC(=O)CNC(=O)C1CCCCC1)NCc1ccccc1` reads “inactive”.
For `COc1ccc(CN(C)CCn2cc(C(=O)N3CCSCC3)nn2)cc1C`, the Potency result is “inactive”.
For `CCC1(C2CCN(Cc3cccnc3)CC2)NC(=O)N(CC2COc3ccccc3O2)C1=O` (centres undefined) the value was “inactive”.
The result for `CCCOc1ccc(C(=O)C(CCC(CNCC)C(=O)c2ccc(OCCC)cc2)CNCC)cc1` (centres undefined) reads 28.2 µM (active); that for `O=C(Nc1cccc(F)c1)N1CC[C@@]2(CCCN(C(=O)Oc3ccccc3)C2)C1`, “inactive”.
As for `C1CC[C@H]([C@@]23C[C@H](C[C@H]4CCCN[C@H]42)[C@@H]2CCCCN2C3)NC1`, the Potency result is “inactive”.
In the case of `COc1ccc(OC)c(NC(=O)c2ccc3c(c2)C(=O)N(c2ccc(OC(C)=O)cc2)C3=O)c1`, the Potency entry is “inactive”.
The result for `Nc1nc2nc(Cl)[nH]c2c(=O)[nH]1` reads “inactive”; that for `C#Cc1cc(N2CCN(C(=O)c3ccoc3)CC2)n2nc(-c3cccc(Cl)c3)cc2n1`, 11.2 µM (active); that for `O=C1NC(CC(=O)N2CCC(n3c(C4CCC4)nc4cccnc43)CC2)c2ccccc21` (centres undefined), “inactive”.
As for `COc1ccc(-c2nc3cnc(OC)nc3n(Cc3ccc(F)cc3)c2=O)cc1`, the Potency entry was “inactive”.
The result for `CC(=O)Nc1cccc(/C(C)=N/NC(=O)c2c(-c3ccccc3Cl)noc2C)c1` reads 25.1 µM (active).
The result for `COc1cc(C(=O)N2CCC(c3ccncc3)CC2)cc(OC)c1OC` reads “inactive”.
In the case of `COc1ccc(N(Cc2ccc(N(C)C)cc2)C(=O)c2ccc(S(C)(=O)=O)cc2)cc1`, the Potency entry was “inactive”.
With `COc1cc(Cl)c(C)cc1NC(=O)COC(=O)c1cc(SC)ccc1Cl`, the Potency result is “inactive”.
For `COc1cc(/C=C/c2ccc(/C=C/c3cc(OC)c(OC)c(OC)c3)cc2)cc(OC)c1OC` the value was 22.4 µM (active); for `O=C(Cc1ccccc1)Nc1sc2c(c1C(=O)Nc1ccc(Br)cc1)CCC2`, “inactive”.
